Inconclusive results are not listed. Activity calls are given as the source filed them. Unless noted, the call rests on the fitted dose curve; in most records, active means well fitted curve in the direction sought with a large enough effect; inconclusive means small, poorly fitted or top-dose-only effect, or another doubt; inactive means no such curve, though single readings can be large; an effect the other way counts as inactive or inconclusive.
Columns and labels:
[1] = Validation screen for small molecules that induce genotoxicity in human embryonic kidney (HEK293T) cells expressing luciferase-tagged ELG1 (AID 493106); further: 0% is about no effect
Method in brief: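 HEK293T cells expressing luciferase-tagged ELG1 were exposed to compound or DMSO vehicle for 16 hr at 37 °C, 5% CO2. Genotoxic stress raises ELG1 levels, so increased luciferase signal after ONE-Glo addition and 30 min at room temperature marks hits.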

[2] = biological target: ATPase family AAA domain-containing protein 5 (Homo sapiens) (UniProt Q96QE3); assay: Validation screen for small molecules that inhibit ELG1-dependent DNA repair in human embryonic kidney (HEK293T) cells expressing luciferase-tagged ELG1 (AID 493107); further: nearly all actives have a fitted effect of over 70% in size; further: potency means the concentration at half of the fitted maximal effect
Chain of ATPase family AAA domain-containing protein 5 (Homo sapiens) (Q96QE3 whole entry, looked up, the tested form may be a part): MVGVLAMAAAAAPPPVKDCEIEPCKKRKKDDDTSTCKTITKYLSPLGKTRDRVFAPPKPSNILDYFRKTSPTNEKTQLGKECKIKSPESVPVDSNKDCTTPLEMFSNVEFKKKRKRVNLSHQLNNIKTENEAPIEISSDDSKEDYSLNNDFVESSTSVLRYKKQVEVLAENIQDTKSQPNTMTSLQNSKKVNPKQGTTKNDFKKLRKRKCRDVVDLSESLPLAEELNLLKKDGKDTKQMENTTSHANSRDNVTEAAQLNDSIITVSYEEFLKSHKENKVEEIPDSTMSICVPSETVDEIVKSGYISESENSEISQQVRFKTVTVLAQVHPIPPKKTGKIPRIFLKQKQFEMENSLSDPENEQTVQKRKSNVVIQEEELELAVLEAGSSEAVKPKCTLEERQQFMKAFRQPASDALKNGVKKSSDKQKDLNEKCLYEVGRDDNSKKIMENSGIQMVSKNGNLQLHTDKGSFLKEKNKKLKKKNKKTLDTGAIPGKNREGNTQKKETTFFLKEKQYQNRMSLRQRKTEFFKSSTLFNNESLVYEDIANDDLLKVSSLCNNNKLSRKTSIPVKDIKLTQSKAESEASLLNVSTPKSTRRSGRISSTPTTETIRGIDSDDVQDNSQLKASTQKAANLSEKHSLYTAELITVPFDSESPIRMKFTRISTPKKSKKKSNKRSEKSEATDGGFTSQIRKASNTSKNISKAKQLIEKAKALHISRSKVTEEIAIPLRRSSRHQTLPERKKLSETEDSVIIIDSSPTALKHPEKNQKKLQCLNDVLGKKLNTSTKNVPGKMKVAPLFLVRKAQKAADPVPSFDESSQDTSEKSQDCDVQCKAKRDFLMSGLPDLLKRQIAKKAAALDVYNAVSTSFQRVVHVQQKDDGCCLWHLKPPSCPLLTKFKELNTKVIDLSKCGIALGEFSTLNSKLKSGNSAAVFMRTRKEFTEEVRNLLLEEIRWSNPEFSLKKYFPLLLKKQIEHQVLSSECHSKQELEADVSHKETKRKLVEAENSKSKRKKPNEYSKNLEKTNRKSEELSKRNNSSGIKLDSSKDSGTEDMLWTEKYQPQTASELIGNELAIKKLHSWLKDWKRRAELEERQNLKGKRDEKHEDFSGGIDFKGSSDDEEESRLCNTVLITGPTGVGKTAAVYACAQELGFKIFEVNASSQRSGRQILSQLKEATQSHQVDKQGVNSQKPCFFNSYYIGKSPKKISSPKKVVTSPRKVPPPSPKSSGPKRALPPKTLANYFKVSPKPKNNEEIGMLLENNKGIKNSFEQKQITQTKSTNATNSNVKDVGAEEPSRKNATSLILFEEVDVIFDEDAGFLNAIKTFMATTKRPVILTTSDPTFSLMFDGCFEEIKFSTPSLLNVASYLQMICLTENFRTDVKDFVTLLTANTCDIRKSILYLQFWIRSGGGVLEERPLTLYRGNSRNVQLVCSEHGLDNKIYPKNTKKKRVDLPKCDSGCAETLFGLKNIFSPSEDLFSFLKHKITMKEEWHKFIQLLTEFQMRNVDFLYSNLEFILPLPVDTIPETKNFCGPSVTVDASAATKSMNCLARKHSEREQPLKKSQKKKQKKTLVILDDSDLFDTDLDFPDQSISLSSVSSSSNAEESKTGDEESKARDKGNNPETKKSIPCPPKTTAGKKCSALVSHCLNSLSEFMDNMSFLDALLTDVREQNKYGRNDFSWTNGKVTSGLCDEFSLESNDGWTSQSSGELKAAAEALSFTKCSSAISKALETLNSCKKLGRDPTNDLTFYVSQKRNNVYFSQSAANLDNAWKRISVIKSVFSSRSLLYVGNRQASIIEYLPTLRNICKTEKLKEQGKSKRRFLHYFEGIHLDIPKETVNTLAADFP
Method in brief: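 HEK293T cells expressing luciferase-tagged ELG1 were co-treated with 5-fluorouridine and compound or DMSO for 16 hr at 37 °C, 5% CO2. Luciferase activity was then read with ONE-Glo after 30 min at room temperature; suppressed signal indicates blocked ELG1 function.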

[3] = biological target: Thyrotropin-releasing hormone receptor (Homo sapiens) (UniProt P34981); assay: qHTS for Small Molecule Agonists and Allosteric Enhancers of Human TRH Receptor: Validation Screen for Agonists (AID 493127;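 active means calcium activation more than 3 SD above the typical response in the agonist read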;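 further: intracellular calcium rise by fluo-8 fluorescence before TRH EC20 addition; 0% is about no effect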); settings: TRH receptor agonist cell assay; at 2 µM; stronger effect = higher value
Chain of Thyrotropin-releasing hormone receptor (Homo sapiens) (P34981 whole entry, looked up): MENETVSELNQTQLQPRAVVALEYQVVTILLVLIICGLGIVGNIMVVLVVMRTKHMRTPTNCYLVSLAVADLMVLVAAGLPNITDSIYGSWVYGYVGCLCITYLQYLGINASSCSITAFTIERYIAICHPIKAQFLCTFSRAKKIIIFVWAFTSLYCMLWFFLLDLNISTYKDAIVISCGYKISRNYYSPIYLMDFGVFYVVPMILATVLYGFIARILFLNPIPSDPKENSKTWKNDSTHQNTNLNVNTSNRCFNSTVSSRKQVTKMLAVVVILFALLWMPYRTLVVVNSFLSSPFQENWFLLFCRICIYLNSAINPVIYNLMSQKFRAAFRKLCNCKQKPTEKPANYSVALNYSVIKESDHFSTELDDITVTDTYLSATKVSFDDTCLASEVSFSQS
Method in brief: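 TRHR-expressing cells were plated overnight in serum-containing medium, then loaded with fluo-8 calcium dye at room temperature for 30 min–1.5 h. After a 10 s baseline, compound was pin-transferred and calcium fluorescence (ex 480/em 530) read kinetically for agonist response.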

[4] = Nrf2 qHTS screen for inhibitors: Validation (AID 493153; active means well fitted inhibition curve with a large enough effect in the main read-out, with a control signal flat, not every such curve was filed as active); settings: Potency: luciferase luminescence; viability change: measured here: cytotoxicity max response
Method in brief: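 A549 cells carrying an ARE-driven firefly luciferase reporter, in 5% FBS OPTI-MEM, were treated with compounds in concentration-response for 18-24 h at 37°C. Viability was read by CellTiter-Fluor fluorescence, then Nrf2 activity by luciferase luminescence.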

[5] = qHTS for Inhibitors of Cell Surface uPA Generation: Validation Assay (AID 493164);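 further: RAW 264.7 macrophage cells exposed to compound for 18 h; 0% is about no effect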
Method in brief: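 RAW 264.7, 4000 cells/well, o/n plating; cpd 7-pt 1:5 dilution 2.45 nM–38.3 uM final; 18 h, 37 C/5% CO2; ATP-Lite, 5 s luminescence exposure.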

[6] = Validation screen for small molecules that induce DNA re-replication in SW480 colon adenocarcinoma cells (AID 504364); further: 0% is about no effect
Method in brief: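 SW480 cells seeded at 250 per well were exposed to compound or DMSO for 48 hr at 37 C, 5% CO2, then stained with Hoechst for 40 min. DNA content per nucleus was imaged (405 nm ex, 500-530 nm em).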

[7] = biological target: Peptidyl-prolyl cis-trans isomerase NIMA-interacting 1 (Homo sapiens) (UniProt Q13526); assay: qHTS Validation Assay to Find Inhibitors of Pin1 (AID 504536; active means well fitted inhibition curve with a large enough effect in the polarisation, with a control signal flat, not every such curve was filed as active; the % refers to the polarisation; further: potency means the concentration at half of the fitted maximal effect)
Chain of Peptidyl-prolyl cis-trans isomerase NIMA-interacting 1 (Homo sapiens) (Q13526 whole entry, looked up): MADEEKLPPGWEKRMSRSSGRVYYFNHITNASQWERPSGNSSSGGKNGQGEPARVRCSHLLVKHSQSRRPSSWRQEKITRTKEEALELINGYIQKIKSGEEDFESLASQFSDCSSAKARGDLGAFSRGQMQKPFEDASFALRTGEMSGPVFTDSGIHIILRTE
Method in brief: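 Fluorescence polarization competition: compounds (titration) displace HiFluor-488-labeled Pin1-1b peptide from Pin1 (0.3 uM final) in pH 7.5 HEPES buffer with DTT, 10 min at room temperature; %Activity normalized to no-enzyme wells, curves fitted.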

[8] = biological target: Phosphoglycerate kinase, glycosomal (Trypanosoma brucei brucei) (UniProt P07378); assay: qHTS Validation Assay to Find Inhibitors of Phosphoglycerate Kinase (AID 504547); further: potency means the concentration at half of the fitted maximal effect
Chain of Phosphoglycerate kinase, glycosomal (Trypanosoma brucei brucei) (P07378 whole entry, looked up): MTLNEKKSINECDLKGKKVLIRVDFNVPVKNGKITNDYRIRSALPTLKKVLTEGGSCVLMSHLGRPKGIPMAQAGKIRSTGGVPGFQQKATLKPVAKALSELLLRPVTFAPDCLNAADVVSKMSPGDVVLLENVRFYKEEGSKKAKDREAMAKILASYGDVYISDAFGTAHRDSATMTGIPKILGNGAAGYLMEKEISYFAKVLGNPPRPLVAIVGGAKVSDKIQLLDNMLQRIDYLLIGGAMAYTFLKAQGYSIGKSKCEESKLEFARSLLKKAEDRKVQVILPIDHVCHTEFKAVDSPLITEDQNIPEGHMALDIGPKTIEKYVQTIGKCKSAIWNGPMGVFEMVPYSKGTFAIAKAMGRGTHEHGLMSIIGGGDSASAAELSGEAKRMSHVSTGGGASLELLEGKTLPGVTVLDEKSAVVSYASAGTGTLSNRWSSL
Method in brief: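 Inhibition of the enzyme is judged by a Kinase-Glo Plus luminescent signal following a one-hour incubation at room temperature. Because 1,3-BPG is unstable, it is made in situ by GAPDH at 100nM final; no-PGK wells define the baseline.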

[9] = biological target: Galactokinase (Homo sapiens) (UniProt P51570); assay: qHTS Validation Assay for Inhibitors of Human Galactokinase (GALK) (AID 493189); further: 0% is about no effect
Chain of Galactokinase (Homo sapiens) (P51570 whole entry, looked up): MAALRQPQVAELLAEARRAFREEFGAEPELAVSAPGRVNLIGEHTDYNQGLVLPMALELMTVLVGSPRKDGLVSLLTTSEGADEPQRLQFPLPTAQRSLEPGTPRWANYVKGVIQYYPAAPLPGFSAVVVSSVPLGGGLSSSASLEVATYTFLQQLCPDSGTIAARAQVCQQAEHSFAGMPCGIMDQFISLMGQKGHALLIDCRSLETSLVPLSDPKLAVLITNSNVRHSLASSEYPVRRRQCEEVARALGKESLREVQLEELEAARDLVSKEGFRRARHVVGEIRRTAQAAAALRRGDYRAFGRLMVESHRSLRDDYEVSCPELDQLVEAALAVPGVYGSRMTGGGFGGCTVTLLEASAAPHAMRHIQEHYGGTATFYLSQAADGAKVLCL
Method in brief: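 Luminescence from leftover ATP (Kinase-Glo Plus, 10 min) served as read-out after a 1 h room-temperature reaction of 5 nM GALK, 100 uM galactose and 35 uM ATP at pH8.0.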

CN1CCC[C@H]1c1cccnc1
-3.72%: viability change [4]
inactive: Potency [1] | Potency [2] | activation [3] 0.5% | Potency [4] | outcome [5] | Potency [6] | Potency [7] | Potency [8]

O=C(O)CCCC[C@@H]1CCSS1
inactive: Potency [1] | Potency [2] | activation [3] 0.438% | Potency [4] | outcome [5] | Potency [6] | Potency [7] | Potency [8]
5.5%: viability change [4]

CCCCN1CCC(n2c(=O)[nH]c3ccccc32)CC1
-4.5%: viability change [4]
inactive: Potency [1] | Potency [2] | activation [3] 1% | Potency [4] | outcome [5] | Potency [6] | Potency [7]

COc1cc2c(CCNC(C)=O)c[nH]c2cc1Cl
inactive: Potency [1] | Potency [2] | activation [3] 0.375% | Potency [4] | outcome [5] | Potency [6]
2.33%: viability change [4]

COC1=C(OC)C(=O)c2ccccc2C1=O
inactive: Potency [1] | Potency [2] | activation [3] 0.688% | outcome [5] | Potency [9] | Potency [8]

N#C/C(=C\c1ccc(O)c(O)c1)C(=O)NCc1ccccc1
inactive: Potency [1] | Potency [2] | activation [3] 1.31% | outcome [5] | Potency [6] | Potency [8]

C[C@@H](NC(=O)/C(C#N)=C/c1ccc(O)c(O)c1)c1ccccc1
inactive: Potency [1] | Potency [2] | activation [3] 0.938% | outcome [5] | Potency [9] | Potency [6] | Potency [7] | Potency [8]

Oc1ccccc1O
inactive: Potency [1] | Potency [2] | activation [3] 0.375% | outcome [5] | Potency [9] | Potency [6] | Potency [7]

CC(C)NCC(O)COc1cccc2ccccc12 (configuration not stated)
inactive: Potency [1] | Potency [2] | activation [3] 2.25% | Potency [4] | Potency [6] | Potency [7]
6.42%: viability change [4]

O=C1O/C(=C/Br)CCC1c1cccc2ccccc12 (configuration not stated)
active: Potency [2] 18.3 µM
inactive: Potency [1] | activation [3] -3.56% | outcome [5] | Potency [6] | Potency [8]

O=C(O)c1cc([N+](=O)[O-])ccc1NCCCc1ccccc1
inactive: Potency [1] | Potency [2] | activation [3] 0% | outcome [5] | Potency [9] | Potency [6] | Potency [7] | Potency [8]

O=C1NC(O)=NC1(c1ccccc1)c1ccccc1
inactive: Potency [1] | Potency [2] | activation [3] 0.125% | Potency [9] | Potency [6] | Potency [8]

N#C/C(=C\c1ccc(O)c(O)c1)C(=O)c1ccc(O)c(O)c1
active: Potency [8] 0.757 µM
inactive: Potency [1] | Potency [2] | activation [3] -0.562% | Potency [9]

CC(C)Cc1ccc([C@H](C)C(=O)O)cc1
6.18%: viability change [4]
inactive: Potency [1] | Potency [2] | activation [3] 0.688% | Potency [4] | outcome [5] | Potency [6] | Potency [7] | Potency [8]

CC(COc1ccc(/C=C/c2ccccc2)cc1)[N+](C)(C)C (configuration not stated)
inactive: Potency [1] | Potency [2] | activation [3] 0.125% | outcome [5] | Potency [9] | Potency [6] | Potency [7] | Potency [8]

CC1CN(S(=O)(=O)c2cccc3cnccc23)CCN1 (configuration not stated)
inactive: Potency [1] | activation [3] 1.06% | outcome [5] | Potency [6] | Potency [7] | Potency [8]
active: Potency [2] 20.6 µM

O=C(Nc1cccc(C(=O)Nc2ccc(S(=O)(=O)O)c3cc(S(=O)(=O)O)cc(S(=O)(=O)O)c23)c1)Nc1cccc(C(=O)Nc2ccc(S(=O)(=O)O)c3cc(S(=O)(=O)O)cc(S(=O)(=O)O)c23)c1
-3.71%: viability change [4]
inactive: Potency [1] | Potency [2] | activation [3] 0.875% | Potency [4] | outcome [5] | Potency [6]
active: Potency [7] 6.75 µM

Oc1ccc(C2CNCc3sccc32)cc1O (configuration not stated)
inactive: Potency [1] | Potency [2] | activation [3] 1.75% | Potency [4] | outcome [5] | Potency [6] | Potency [7] | Potency [8]
-11.4%: viability change [4]

c1ccc(-c2ccccn2)nc1
inactive: Potency [1] | Potency [2] | activation [3] 0% | Potency [4] | outcome [5] | Potency [6] | Potency [7] | Potency [8]
-0.658%: viability change [4]

— PubChem BioAssay (NCATS)
